D1 antag: Antagonist of Human D 1 Dopamine Receptor: qHTS; 360,000 tested, 3.2% active; activity change, negative = inhibition, % at 10 µM; AID 504652, 2011; HEK293 TREx D1 cells, calcium flux, dopamine EC80; active compounds read low; in the data active = activity change below about -30%; also: % is scaled to controls: 0 for no effect and ±100 for the full control effect
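Tetracycline-induced HEK293 T-REx cells with force-coupled D1 receptor were loaded with a no-wash calcium dye. Compound was added after a 10 s baseline and read kinetically for 180 s; EC80 dopamine was then added and calcium flux followed another 180 s.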
USP1-UAF1 inh: Inhibitors of USP1/UAF1: Primary Screen. Ubiquitin carboxyl-terminal hydrolase 1 (Homo sapiens), O94782. recombinant USP1/UAF1, Ub-Rhodamine cleavage fluorescence. Potency, µM (doses to about 57.1 µM), for the others: top-dose activity change, negative = inhibition, usual class: inhibitors. 390,000 tested, 0.23% active; active = well fitted inhibition curve with a large enough effect; inconclusive = small, poorly fitted or top-dose-only effect; inactive = no such curve, though single readings can be large or run the other way; also: potency is read from the fitted curve at half-maximal effect; % is scaled to controls: 0 for no effect and ±100 for the full control effect; nearly all actives have a fitted effect of over 60% in size
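In this screen, compounds sit with the deubiquitinase complex (1nM) for 15 min at room temperature before Ub-Rho is added at 150nM final. Fluorescence rise is then followed for 6 reads every 60 seconds.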
D1 PAM: Potentiators of Human D1 Dopamine Receptor: qHTS; 360,000 tested, 0.036% active; potentiation, % at 10 µM; HEK293 TREx D1 cells, calcium flux, dopamine EC20 potentiation; D(1A) dopamine receptor (Homo sapiens), P21728; in the data active = potentiation above about 30%; also: 0% is about no effect
D1 agonist: Allosteric Agonists of the Human D1 Dopamine Receptor: qHTS | D(1A) dopamine receptor (Homo sapiens), P21728 | HEK293 T-REx D1 cells, calcium flux, agonist mode | activation, % at 2 µM | 360,000 tested, 1% active; also: 0% is about no effect
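Agonism was scored from calcium flux recorded over 180 s (1 read/s) after pintool compound addition, following a 10-cycle baseline. Cells were inducible force-coupled HEK293 TREx D1, plated overnight at 30 C and loaded with no-wash calcium dye.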
TRHR PAM: qHTS for Small Molecule Agonists and Allosteric Enhancers of Human TRH Receptor: Primary Screen for Enhancers; enhancement, % at 2 µM; Thyrotropin-releasing hormone receptor (Homo sapiens), P34981; TRHR cells, fluo-8 calcium fluorescence, EC20 TRH enhancement; 360,000 tested, 0.66% active; in the data active = enhancement above about 30%; also: 0% is about no effect
Target sequence (P34981 whole entry, looked up): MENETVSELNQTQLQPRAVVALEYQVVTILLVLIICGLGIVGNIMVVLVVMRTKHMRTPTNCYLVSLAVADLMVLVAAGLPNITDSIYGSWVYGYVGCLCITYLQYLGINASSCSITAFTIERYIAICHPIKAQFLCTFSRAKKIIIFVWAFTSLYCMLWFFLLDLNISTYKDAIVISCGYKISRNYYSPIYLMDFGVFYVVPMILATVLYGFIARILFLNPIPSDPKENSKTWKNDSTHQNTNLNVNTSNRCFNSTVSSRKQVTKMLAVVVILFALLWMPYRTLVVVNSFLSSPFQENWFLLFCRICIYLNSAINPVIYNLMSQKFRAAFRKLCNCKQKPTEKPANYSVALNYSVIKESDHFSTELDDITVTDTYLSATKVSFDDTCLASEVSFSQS
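TRHR-expressing cells loaded with fluo-8 calcium dye were read kinetically (ex 480/em 530) during compound addition, then stimulated with an EC20 of TRH (10 nM final). Enhancement of the Gq-mediated intracellular calcium response was scored.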
TRHR ag: qHTS for Small Molecule Agonists and Allosteric Enhancers of Human TRH Receptor: Primary Screen for Agonists. Thyrotropin-releasing hormone receptor (Homo sapiens), P34981. TRHR cells, calcium flux fluo-8, FDSS agonist mode. activation, % at 2 µM. 360,000 tested, 0.18% active. AID 493084, 2011; also: 0% is about no effect
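Fluo-8-loaded TRHR cells; 10 s baseline, compound added, kinetic Ca2+ fluorescence read 1/s, agonist mode.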
Active calls of the source: *. Hits are enriched below; roughly 4.4% of the tested compounds scored in any of these assays. Rule as the data show it, unless noted: active = activation above about 30%; inactive = the rest.

Results for Cc1cc(NC(=O)Nc2nnc(N3CCCCC3)s2)ccc1Br ?
D1 antag: 6; USP1-UAF1 inh: -10%; D1 PAM: 4; D1 agonist: -1; TRHR PAM: 0; TRHR ag: 0

Results for CC(C)Cc1ccc(C(C)C(=O)Nc2nccs2)cc1 (configuration not stated) ?
D1 antag: 4; USP1-UAF1 inh: -2%; D1 PAM: 2; D1 agonist: 30; TRHR PAM: 5; TRHR ag: 8

Results for COCCNC(=O)Cn1nc(C)c2c(C)n(-c3ccc(C)cc3)nc2c1=O ?
D1 antag: -2; USP1-UAF1 inh: -30%; D1 PAM: 5; D1 agonist: 3; TRHR PAM: 3; TRHR ag: -1

What do the screens show for `Cc1cccc(Cn2c(=O)n(Cc3ccc(C(=O)NC4CCN(Cc5ccccc5)CC4)cc3)c(=O)c3ccccc32)c1`?
D1 antag: 0; USP1-UAF1 inh: -16%; D1 PAM: 0; D1 agonist: 1; TRHR PAM: 4; TRHR ag: 1

How did COc1ccc(CNCc2cc(C)c(OC)cc2C)c(OC)c1 do in these assays?
D1 antag: -2; USP1-UAF1 inh: -8%; D1 PAM: -4; D1 agonist: 30*; TRHR PAM: 8; TRHR ag: 2

What do the screens show for `O=c1cc(-c2ccccc2Cl)oc2c(NS(=O)(=O)c3ccccc3C(F)(F)F)ccc(O)c12`?
D1 antag: -30*; USP1-UAF1 inh: 1%; D1 PAM: -7; D1 agonist: 2; TRHR PAM: -3; TRHR ag: -1

What do the screens show for `O=C(Nc1ccc2c(c1)OCO2)Nc1ccc2c(c1)OCO2`?
D1 antag: 2; USP1-UAF1 inh: -22%; D1 PAM: 4; D1 agonist: 10; TRHR PAM: 10; TRHR ag: 0

How did O=C(OCc1ccccc1)C1CCCN1C(=O)c1cccs1 (configuration not stated) do in these assays?
D1 antag: -15; USP1-UAF1 inh: -19%; D1 PAM: -4; D1 agonist: 0; TRHR PAM: 39*; TRHR ag: -1

What do the screens show for `CCCN1C(=O)CC(c2ccco2)Sc2ccccc21` (configuration not stated)?
D1 antag: -18; USP1-UAF1 inh: -13%; D1 PAM: -11; D1 agonist: 0; TRHR PAM: -2; TRHR ag: 0

What do the screens show for `COCCN(CC(=O)NCC1CCCO1)C(=O)CCC(=O)Nc1cc(C)ccn1` (configuration not stated)?
D1 antag: -37*; USP1-UAF1 inh: 3%; D1 PAM: -4; D1 agonist: 2; TRHR PAM: 0; TRHR ag: 0

What do the screens show for `CN(Cc1ccccc1)S(=O)(=O)c1ccc(F)c(C(=O)Nc2cc(Cl)cc(Cl)c2)c1`?
D1 antag: 13; USP1-UAF1 inh: -10%; D1 PAM: 5; D1 agonist: -3; TRHR PAM: 3; TRHR ag: 1

How did CCc1cccc(NC(=O)Cn2c(=O)n(CC3CCC(C(=O)NCCc4ccccc4)CC3)c(=O)c3ccccc32)c1 (configuration not stated) do in these assays?
D1 antag: -2; USP1-UAF1 inh: -4%; D1 PAM: -1; D1 agonist: 4; TRHR PAM: 2; TRHR ag: -1

What do the screens show for `COc1ccc(-n2ncc3c(=O)n(CC(C)=O)cnc32)cc1`?
D1 antag: -34*; USP1-UAF1 inh: -18%; D1 PAM: -4; D1 agonist: 2; TRHR PAM: -3; TRHR ag: 0

How did O=C(O)CNC(=O)CC1S/C(=N/N=C2/NC(=O)CS2)NC1=O (configuration not stated) do in these assays?
D1 antag: -30*; USP1-UAF1 inh: -9%; D1 PAM: -5; D1 agonist: 7; TRHR PAM: -2; TRHR ag: 2

What do the screens show for `CCOCCCNC(=O)CCc1nnc2ccc(N3CCCCC3)nn12`?
D1 antag: -31*; USP1-UAF1 inh: -13%; D1 PAM: 5; D1 agonist: 1; TRHR PAM: -3; TRHR ag: 0

What do the screens show for `Cc1c(C(=O)N2CCCC2)oc2c1-c1nn(CC(=O)NCc3ccccc3Br)cc1CC2`?
D1 antag: -12; USP1-UAF1 inh: inconclusive; D1 PAM: 1; D1 agonist: -1; TRHR PAM: 2; TRHR ag: 0

Results for O=[N+]([O-])c1cccc(C2CC(c3ccccc3)=NN2c2ccccc2)c1 (configuration not stated) ?
D1 antag: -1; USP1-UAF1 inh: -12%; D1 PAM: -3; D1 agonist: 5; TRHR PAM: 2; TRHR ag: 0

Results for Cc1cnc(C(=O)Nc2ccc(C(C)C)cc2)cn1 ?
D1 antag: -31*; USP1-UAF1 inh: -2%; D1 PAM: -10; D1 agonist: -1; TRHR PAM: -10; TRHR ag: 0

What do the screens show for `Cc1ccccc1N=Nc1c(O)n(C)c2ccccc12`?
D1 antag: -39*; USP1-UAF1 inh: -6%; D1 PAM: -4; D1 agonist: 5; TRHR PAM: -7; TRHR ag: 1

How did CN(C)CCCNC(=O)c1cc(C(=O)c2ccccc2F)c[nH]1 do in these assays?
D1 antag: -4; USP1-UAF1 inh: -11%; D1 PAM: -2; D1 agonist: 1; TRHR PAM: 6; TRHR ag: 2

Results for CC(C)c1ccc(/C=C/C(=O)Nc2nn[nH]n2)cc1 ?
D1 antag: -31*; D1 PAM: -4; D1 agonist: 3; TRHR PAM: 4; TRHR ag: 0

How did Cc1nc2ccc(S(=O)(=O)CCC(=O)Nc3ccc(C(C)C)cc3)cc2s1 do in these assays?
D1 antag: -57*; USP1-UAF1 inh: -3%; D1 PAM: 0; D1 agonist: 0; TRHR PAM: 15; TRHR ag: 0

Results for CCCCNC(=O)CSc1nc2ccccc2nc1Cc1ccc(Cl)cc1 ?
D1 antag: -1; USP1-UAF1 inh: -11%; D1 PAM: -3; D1 agonist: 1; TRHR PAM: 1; TRHR ag: 0

What do the screens show for `C=CCN1c2ccccc2[C@]23C[C@@H](C(=O)OC)N(C(=O)NCCC)C2=NC(C(=O)OC)=C(C(=O)OC)[C@H]13`?
D1 antag: -33*; USP1-UAF1 inh: -14%; D1 PAM: 0; D1 agonist: 10; TRHR PAM: -1; TRHR ag: 0

Results for Cc1cc(C)n2cc(CSCC(=O)O)nc2n1 ?
D1 antag: -35*; USP1-UAF1 inh: -18%; D1 PAM: -6; D1 agonist: 0; TRHR PAM: 1; TRHR ag: 1
